{"source": "PubChem BioAssay (Tox21)", "note": "Where “and” joins values, the source holds several entries; their conditions need not be identical. Equal entries are not always repeated. Records with an inconclusive call do not appear. Calls of active or inactive are those of the source. Calls come from the whole dose curve; as a rule, active = well fitted cell-killing curve with a large enough effect in the repeat runs (not every such curve was filed as active); inconclusive = weak or mixed curves, or effect the other way; inactive = no such curve, though single readings can be large or run the other way. % is set by controls: 0 for no effect and ±100 for the full control effect; potency is the fitted concentration of half-maximal effect.", "data": [{"test": "qHTS assay to identify small molecule antagonists of the farnesoid-X-receptor (FXR) signaling pathway - cell viability counter screen (AID 743221); note: nearly all actives have a fitted effect of over 50% in size", "conditions": "FXR-bla HEK293T viability, CellTiter-Glo luminescence, 16 h; series mostly up to 62.6 µM; activity change, negative = cytotoxicity: at the top concentration", "text": "National Center for Advancing Translational Sciences [NCATS]\nNIH Chemical Genomics Center [NCGC]\nU.S. Environmental Protection Agency [EPA]\nNational Institutes of Environmental Health Sciences [NIEHS]\nNational Toxicology Program [NTP]\nU.S. Food and Drug Administration [FDA]\nThe farnesoid-X-receptor (FXR), a nuclear hormone receptor, is highly expressed in liver, intestine, kidney and adrenal cortex. Natural ligands of FXR are the bile acids (Cholic acid, Chenodeoxy cholic acid etc). FXR is an important regulator of diverse metabolic pathways, including the bile acid homeostasis, lipid and glucose metabolisms. FXR regulates the expression of target genes by binding either as a monomer or as a heterodimer with the retinoid X receptor (RXR). Numerous studies have reported that FXR exerts protective function during cholestasis, diabetes, liver regeneration, and cancer. To identify compounds that inhibit FXR signaling, GeneBLAzer FXR-UAS-bla HEK 293T cell line (Invitrogen, Carlsbad, CA) containing a beta-lactamase reporter gene under the control of a UAS response element was used to screen the Tox21 10K compound library. The cytotoxicity of the Tox21 compound library against the FXR-bla cell line was tested in parallel by measuring the cell viability using CellTiter-Glo assay in the same wells.\nTox21 Assay Protocol Summary:\nFXR-bla cells were dispensed at 5000 cells/5uL/well in 1536-well black wall/clear bottom plates using a Multidrop Combi (Thermo Fisher Scientific, Waltham, MA) dispenser. After the assay plates were incubated at 37 C and 5% CO2 for 5 h, 23 nL of compounds dissolved in DMSO, positive controls or DMSO only was transferred to the assay plate by a Pintool station (Kalypsys, San Diego, CA), followed by addition of 1 uL Chenodeoxycholic acid (50 uM, final concentration in the wells). The assay plates were incubated at 37C for 16 h. After 1 uL of LiveBLAzerTM B/G FRET substrate was added using a Bioraptr Flying Reagent Dispenser (FRD) workstation (Beckman Coulter, Indianapolis, IN), the plates were incubated at room temperature for 2 h, and fluorescence intensity was measured by an Envision plate reader (PerkinElmer, Shelton, CT). For cell viability readout that measures cytotoxicity, 4uL/well of CellTiter-Glo reagent was added into the assay plates using a Bioraptr FRD. After 30 min incubation at room temperature, the luminescence intensity in the plates was measured using a ViewLux plate reader (PerkinElmer).", "values": [{"smiles": "CC(COC(=O)c1ccccc1)OC(=O)c1ccccc1", "note": "(stereo not given)", "activity change, negative = cytotoxicity": "1.9% (inactive)"}, {"smiles": "COc1cc(C=C2CCC/C(=C\\c3ccc(O)c(OC)c3)C2=O)ccc1O", "Potency": "23.7 µM (active)"}, {"smiles": "C=C(C)C(=O)OCCC[Si](Cl)(Cl)Cl", "activity change, negative = cytotoxicity": "12.2% [at 81.1 µM] (inactive)"}, {"smiles": "CCC1(c2cnc[nH]2)Cc2ccccc2C1", "activity change, negative = cytotoxicity": "0.588% (inactive)"}, {"smiles": "Cc1c(C(=O)O)cccc1[N+](=O)[O-]", "activity change, negative = cytotoxicity": "12.8% [at 81.1 µM] (inactive)"}, {"smiles": "CSc1c(Cl)c(Cl)c(Cl)c(Cl)c1Cl", "activity change, negative = cytotoxicity": "1.14% (inactive)"}, {"smiles": "CC1(C)C(=O)N(Br)C(=O)N1Br", "activity change, negative = cytotoxicity": "-8% (inactive)"}, {"smiles": "O=C1OC(=O)c2cccc3cccc1c23", "activity change, negative = cytotoxicity": "-0.98% [at 81.1 µM] (inactive)"}, {"smiles": "CCOC(=O)[C@@](C)(N)Cc1ccc(O)c(O)c1", "activity change, negative = cytotoxicity": "3.73% (inactive)"}, {"smiles": "Cc1cccc(C)c1NC(=O)CN1CCN(CCCC(c2ccc(F)cc2)c2ccc(F)cc2)CC1", "Potency": "29.8 µM (active)"}, {"smiles": "O=C(O)c1cccc(Cl)n1", "activity change, negative = cytotoxicity": "-0.574% (inactive)"}, {"smiles": "SCCCCCCCCS", "activity change, negative = cytotoxicity": "5.02% (inactive)"}, {"smiles": "[O]=[Zr]", "activity change, negative = cytotoxicity": "-9.19% (inactive)"}, {"smiles": "CCCCCCCCCCCC(=O)N(CC)CC", "activity change, negative = cytotoxicity": "2.74% (inactive)"}, {"smiles": "C=CC(=O)OCC(O)COc1ccccc1", "note": "(stereo not given)", "activity change, negative = cytotoxicity": "1.07% (inactive)"}, {"smiles": "COCC(=O)O[C@]1(CCN(C)CCCc2nc3ccccc3[nH]2)CCc2cc(F)ccc2[C@@H]1C(C)C", "Potency": "23.7 µM (active)"}, {"smiles": "CC=O", "Potency": "64.5 µM (active)"}, {"smiles": "CCC(C)(C)c1cc(O)c(C(C)(C)CC)cc1O", "activity change, negative = cytotoxicity": "0.166% (inactive)"}, {"smiles": "Oc1ccc(-c2ccc(O)cc2)cc1", "activity change, negative = cytotoxicity": "-6.99% [at 81.1 µM] (inactive)"}, {"smiles": "CCCCCCCC/C=C\\CCCCCCCC(=O)OCCOC(=O)CCCCCCC/C=C\\CCCCCCCC", "activity change, negative = cytotoxicity": "5.83% [at 81.1 µM] (inactive)"}, {"smiles": "CCc1ccc(O)c(C(C)(C)C)c1", "activity change, negative = cytotoxicity": "-16.5% (inactive)"}, {"smiles": "COC(=O)NCCC[Si](OC)(OC)OC", "activity change, negative = cytotoxicity": "21.6% (inactive)"}, {"smiles": "c1ccc(Nc2cccc3ccccc23)cc1", "Potency": "inactive"}, {"smiles": "Oc1c(Br)cc(Br)c2cccnc12", "activity change, negative = cytotoxicity": "-15.2% (inactive)"}, {"smiles": "CC1=C(/C=C/C(C)=C/C=C/C(C)=C/C(=O)Nc2ccc(O)cc2)C(C)(C)CCC1", "Potency": "56.4 µM (active) and 26.6 µM (active)"}, {"smiles": "CCN(CC)CCOc1ccc(C(O)(Cc2ccc(Cl)cc2)c2ccc(C)cc2)cc1", "note": "(stereo not given)", "Potency": "29.8 µM (active)"}, {"smiles": "N[C@@H](CSSC[C@H](N)C(=O)O)C(=O)O", "activity change, negative = cytotoxicity": "5.98% [at 0.55 µM] (inactive)"}, {"smiles": "C(=C/c1ccccc1)/c1ccccc1", "activity change, negative = cytotoxicity": "-7.32% [at 81.1 µM] (inactive)"}, {"smiles": "CN1[C@@H]2CC[C@@H]1CC(OC(=O)C(CO)c1ccccc1)C2", "note": "(stereo not given in full)", "activity change, negative = cytotoxicity": "8.89% (inactive)"}, {"smiles": "C[C@@]12C(=O)OC(=O)[C@]1(C)C1CCC2O1", "Potency": "13.3 µM (active)"}, {"smiles": "CCCCCCCCCCCCCCCC", "activity change, negative = cytotoxicity": "0.491% (inactive)"}, {"smiles": "CC1CCCNC1", "note": "(stereo not given)", "activity change, negative = cytotoxicity": "8.86% (inactive)"}, {"smiles": "CO[C@H]1C=CO[C@@]2(C)Oc3c(C)c(O)c4c(O)c(cc(O)c4c3C2=O)NC(=O)/C(C)=C\\C=C/[C@H](C)[C@H](O)[C@@H](C)[C@@H](O)[C@@H](C)[C@H](OC(C)=O)[C@@H]1C", "activity change, negative = cytotoxicity": "-18% [at 81.1 µM] (inactive)"}, {"smiles": "CCN=c1cc2oc3cc(NCC)c(C)cc3c(-c3ccccc3C(=O)OCC)c-2cc1C", "Potency": "54.7 µM (active) and 54.9 µM (active)"}, {"smiles": "CC(C)(C)C1=CC(=O)C=C(C(C)(C)C)C1=O", "activity change, negative = cytotoxicity": "-15.1% (inactive)"}, {"smiles": "CCN(CC)CCCN(c1ccccc1)C1Cc2ccccc2C1", "activity change, negative = cytotoxicity": "-17.3% (inactive)"}, {"smiles": "CC(C)c1cccc(C(C)C)c1N1C(=O)c2ccc(O)cc2C1=O", "activity change, negative = cytotoxicity": "-24% (inactive)"}, {"smiles": "Cc1occc1SSc1ccoc1C", "activity change, negative = cytotoxicity": "-26.8% (inactive)"}, {"smiles": "C=CC(=O)OCCOCC(CC)(COCCOC(=O)C=C)COCCOC(=O)C=C", "Potency": "51 µM (active)"}, {"smiles": "Cc1ccc(N)cc1O", "activity change, negative = cytotoxicity": "-7.54% (inactive)"}]}]}
